The sample as a whole holds a higher share of hits than the screen did.
Ba CapD inh – Bacillus anthracis CapD inhibitors, primary screen, biochemical, fluorescence intensity. AID 492967, 2010. CapD gamma-glutamyltranspeptidase (Bacillus anthracis Ames Ancestor). z-score (no concentration beside the values). purified CapD enzyme, fluorescence intensity read-out; stronger effect = lower value. 140,000 tested, 0.23% active; in the data active = z-score mostly below about -2.9, no sharp cut-off; inactive = mostly above about -1.9
Hits are given with their value; . = inactive; ! = not active in a repeat.

SMILES | Ba CapD inh
O=CC12c3ccccc3C(c3ccccc31)C1C(=O)N(c3ccc(Cl)cc3)C(=O)C12 (stereo not drawn) | .
N#CC1=C(N)OC(C2CC2)=C(C#N)C1c1cccs1 (stereo not drawn) | .
Clc1ccc(Cc2nc(-c3ccc(Cl)cc3)cs2)cc1 | .
CCOC(=O)CCc1c(C)nc2ncnn2c1C | .
CS(=O)(=O)c1ccc(CC(=O)NCC2CCCO2)cc1 (stereo not drawn) | .
CC(C)C(=O)O/N=C(\N)c1ccccc1 | .
CCOC(=O)c1cc(-c2ccccc2)n(CCCC(=O)NCc2ccccc2)c1C | .
O=C(CSCc1cc2cccc3c2n(c1=O)CCC3)NCC1CCCO1 (stereo not drawn) | .
COc1ccc(N2C(=O)CCC(C(=O)N3CCCCC3)C2c2ccc(OC)c(OC)c2)cc1 (stereo not drawn) | .
CCOC(=O)c1nnn(-c2nonc2N)c1CN1CCN(c2ccccc2)CC1 | .
CCc1[nH]c(=O)c(C#N)c2c1CCCC2 | .
O=c1[nH]c(-c2ccc(F)cc2)nc2c1sc(=S)n2-c1ccccc1 | .
Cn1cccc1/C=C1\CS/C(=C\c2cccn2C)C1=O | .
Cc1ccc(NC(=O)c2ccc(NC3=NC4CS(=O)(=O)CC4S3)cc2)cc1F (stereo not drawn) | .
CCOC(=O)NC(c1cccc(Cl)c1)C1COc2ccccc2C1=O (stereo not drawn) | .
Cc1ccc(C)n1-c1ccc(C(=O)O)c(C(=O)O)c1 | -8.41
Nc1ccc(S(=O)(=O)Nc2cc(Cl)cc(Cl)c2)cc1 | .
CCCCC1(C)OC(=O)C(=Cc2ccc(Br)o2)C(=O)O1 (stereo not drawn) | -4.4
Cc1c(C#N)c(O)n(CCO)c(=O)c1N=Nc1cccc(C(=O)O)c1 | -8.28
COc1ccccc1N1CCN(C(=O)CSc2nc3ccccc3c(=O)n2Cc2ccc3c(c2)OCO3)CC1 | .
O=S(=O)(NCCC1=CCCCC1)c1cc(Br)ccc1Br | .
O=C1/C(=C\c2ccc(Br)o2)CC/C1=C/c1ccc(Br)o1 | .
O=C(O)Cn1c(O)c(C=Nc2ccccc2)sc1=S | -7.41
N#CC1=C(N)SC(c2cccs2)C(C#N)=C1N (stereo not drawn) | -5.11
COc1ccc(CCNC(=O)C(F)(F)F)cc1 | .
SMILES | Ba CapD inh
Cc1ccc(NC(=O)N2CCC(c3nc4ccccc4s3)CC2)cc1 | .
COc1cc(CNc2ccccc2SC)ccc1O | .
COc1ccc(-n2c(C=C3C(=O)N(C)c4ccc(Br)cc43)nc3ccccc3c2=O)cc1 | .
COc1cc(CNc2ccc(C)cc2)ccc1O | .
CCN1/C(=C\C(=S)Nc2ccccc2)Sc2ccccc21 | -4.4
Cc1nc2c3ccccc3n3c(CCCC(=O)NC4CC4)nnc3n2n1 | .
CSCCC1(C(=O)O)NC(c2ccccc2O)C2C(=O)N(c3ccc(Br)cc3)C(=O)C21 (stereo not drawn) | .
CC(C)(C)c1ccc(C(=O)On2c(-c3ccccc3F)nc3ccccc3c2=O)cc1 | .
N#Cc1c(-c2ccccc2)[nH]c(=S)[nH]c1=O | -6.12
N#Cc1c(-c2cccs2)[nH]c(=S)[nH]c1=O | .
COc1cc2[nH]c(=S)n(N(C(C)=O)C(C)=O)c(=O)c2cc1OC | -12.9
COc1cc(OC)nc(COc2ccc(C(=O)O)cc2)n1 | .
O=C1CC(=O)c2c1cccc2[N+](=O)[O-] | .
CN(C)c1ccc(-c2[nH]c(=S)[nH]c(=O)c2C#N)cc1 | .
Cc1cc(C(=O)O)c(C)n1-c1ccc(Cl)cc1 | .
COC(=O)NC1Sc2ccccc2N=C1c1ccccc1 (stereo not drawn) | .
Cc1ccc(/C=C2\N=C(c3ccccc3)OC2=O)o1 | .
CSC(SC)=C(C#N)C(=O)c1ccccc1Cl | -4.75
COc1ccc(C=C2C(=O)C3(C)CCC2C3(C)C)cc1 (stereo not drawn) | .
COc1ccc(C2C(C(=O)N3CCOCC3)CCC(=O)N2c2ccc(OC)cc2)cc1 (stereo not drawn) | -10.3
Oc1c(N=Nc2cc(Cl)ccc2Cl)c2ccccc2n1-c1ccccc1 | .
CCOC(=O)CCc1n[nH]c(=O)[nH]c1=O | .
[N-]=C=C1C(=O)N(CCc2ccccc2)C(=O)[C@H]([n+]2ccccc2)[C@H]1c1ccc(Cl)cc1 | .
CC(Oc1cccc(Cl)c1)C(=O)O/N=C(\N)c1cccnc1 (stereo not drawn) | -6
CN(C)/C=C/C=C1\N=C(c2ccccc2)OC1=O | -6.99
SMILES | Ba CapD inh
Cc1nc(-c2ccc(/C(N)=N/O)cc2)cs1 | .
CSC(SC)=C(C#N)C(=O)c1cccc(C(F)(F)F)c1 | .
CC(=O)NCCNC(=O)NCCc1ccc(S(N)(=O)=O)cc1 | .
COc1ccc(C2C(C#N)=C(N)Oc3n[nH]c(C45CC6CC(CC(C6)C4)C5)c32)cc1OC (stereo not drawn) | .
Cc1cc2ncc(C(=O)/C=C/N(C)C)c(C)n2n1 | -5.1
Fc1ccc(SCc2ccc(CSc3ccc(F)cc3)cc2)cc1 | .
CCOC(=O)C1=CN(Cc2ccc(OC)c(OC)c2)C=C(C(=O)OCC)C1c1ccc([N+](=O)[O-])cc1 | .
Oc1[nH]c(=S)sc1C=Nc1ccccc1 | .
CC(=O)N(C(C)=O)S(=O)(=O)c1ccc(N=NN(C)C)cc1 | -5.1
O=C1CC(=O)c2ccc3c4c(ccc1c24)C(=O)CC3=O | -5.06
COc1ccccc1/C=C1/SC(=S)NC1=O | .
c1ccc2sc3c(-c4ccncc4)sc4ccccc4[nH]c-3nc2c1 | -4.1
CN(C)N=Nc1ccc(S(=O)(=O)NC(=O)Cc2ccccc2)cc1 | .
O=C1CC(c2nc3ccccc3[nH]2)CN1c1ccccc1 (stereo not drawn) | .
O=C(Cn1cc(/C=C2/SC(=O)NC2=O)c2ccccc21)Nc1ccccc1 | .
O=c1[nH]cnc2c1sc(=S)n2-c1ccccc1 | -5.43!
COc1ccc(-c2nc3c(sc(=S)n3-c3ccccc3)c(=O)[nH]2)cc1 | .
CCC(=S)/C=C1\Sc2ccc(OC)cc2N1CC | .
Cc1ccc(N=NN(C)C)cc1 | .
COc1cc(C2C3=C(CC(C)(C)CC3=O)OC3=C2C(=O)CC(C)(C)C3)ccc1OC(=O)Nc1cccc(Cl)c1 | .
COc1ccc(CCNC(=O)C(C(C)C)N2C(=O)c3ccccc3C2=O)cc1 (stereo not drawn) | -4.8
COc1ccc(CN2C(=O)c3ccccc3C2=O)cc1 | .
Cc1nccn1S(=O)(=O)c1ccc(Cl)c([N+](=O)[O-])c1 | .
CSC(SC)=C(C#N)C(=O)c1cccc(C)c1 | .
COc1ccc(N(C(=O)c2ccncc2)S(=O)(=O)c2cccs2)cc1 | -8.5
SMILES | Ba CapD inh
COc1cc2[nH]c(=S)n(C3CC3)c(=O)c2cc1OC | .
c1ccc2c(c1)CCN2c1ncnc2nc[nH]c12 | .
Cc1cc(=O)n(CCc2ccccc2)c(O)c1C#N | .
COc1cccc(OC)c1CNC(=O)CNS(=O)(=O)c1cccc(C(F)(F)F)c1 | .
CC1(C)CC(=O)C2=C(C1)c1c(ccc3ccccc13)NC2c1ccc(OCc2ccccc2)cc1 (stereo not drawn) | .
CC(C)(C)C(=O)[C@H]1[C@H](c2ccc(Br)cc2)C(C#N)(C#N)[C@@H]2c3ccccc3C=CN21 | .
Cc1ccc(-n2cnc3c2C(=O)c2ccccc2C3=O)cc1 | .
O=C1OC(c2ccccc2)=N/C1=C\C=C\c1ccccc1 | .
Cc1[nH]c(=O)c(C#N)c(C)c1Cl | .
O=C(Nc1ccc(-n2nncc2-c2ccccc2)cc1)c1ccc(F)cc1 | .
CC(NC(=O)C1CCCN(c2nnc(-n3cccc3)s2)C1)c1ccc2c(c1)OCCO2 (stereo not drawn) | .
CCOC(=O)C1CCN(CN2C(=O)C(=Nc3ccc(C)c(C)c3)c3ccccc32)CC1 | .
COC(=O)C1=CCCN(C)C1 | .
CCCN1C/C(=C\c2ccc(N(C)C)cc2)C(=O)/C(=C/c2ccc(N(C)C)cc2)C1 | .
O=C(NNC(=O)c1cccnc1)OCCc1c[nH]c2ccccc12 | .
CCn1cc(S(=O)(=O)N2CCN(Cc3ccccc3)CC2)cn1 | .
Cc1ccc(C)n1-c1ccc(CC(=O)O)cc1 | .

Assay outcomes: PubChem BioAssay, ICCB-Longwood Screening Facility, Harvard Medical School
